Rows were chosen to be rich in hits. Some 3.4% of all compounds tested hit in one or more screens of this group.
TEAD-YAP block: TEAD-YAP interaction inhibition, primary screen, TEAD-YAP interaction inhibitor project, luminescence, HEK-TIYL cells | TEAD-Gal4/YAP UAS-luciferase luminescence | inhibition, % at 9.12 µM | actives 1.4% (n = 640,000); in the data active means inhibition above about 32%
MITF inh: MITF inhibitors, primary screen, biochemical, AlphaScreen, human; Microphthalmia-associated transcription factor (Homo sapiens), O75030; AlphaScreen MITF homodimerization, bead proximity signal; inhibition, % at 2.6 µM; actives 0.91% (n = 650,000); in the data active means inhibition above about 50%
FBW7 act: FBW7 E3 ligase activators, primary screen, biochemical, AlphaScreen, human. F-box/WD repeat-containing protein 7 (Homo sapiens), Q969H0. AlphaScreen FBW7–phospho-cyclin E peptide binding, activator screen. normalized activity (activation), % at 26.1 µM. actives 0.13% (n = 650,000). AID 1259310, 2017; in the data active means normalized activity above about 1.9%;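 further: purified mutant Fbw7 with reduced substrate affinity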
GPR151 ag: activators of human GPR151, primary screen, cell-based, PathHunter beta-arrestin, luminescence. PathHunter beta-arrestin GPR151 cells. AID 1508602, 2020. G-protein coupled receptor 151 (Homo sapiens), Q8TDV0. actives 1% (n = 650,000). activation, % at 11.2 µM; in the data active means activation above about 4.9%
Target sequence (Q8TDV0 whole entry, looked up): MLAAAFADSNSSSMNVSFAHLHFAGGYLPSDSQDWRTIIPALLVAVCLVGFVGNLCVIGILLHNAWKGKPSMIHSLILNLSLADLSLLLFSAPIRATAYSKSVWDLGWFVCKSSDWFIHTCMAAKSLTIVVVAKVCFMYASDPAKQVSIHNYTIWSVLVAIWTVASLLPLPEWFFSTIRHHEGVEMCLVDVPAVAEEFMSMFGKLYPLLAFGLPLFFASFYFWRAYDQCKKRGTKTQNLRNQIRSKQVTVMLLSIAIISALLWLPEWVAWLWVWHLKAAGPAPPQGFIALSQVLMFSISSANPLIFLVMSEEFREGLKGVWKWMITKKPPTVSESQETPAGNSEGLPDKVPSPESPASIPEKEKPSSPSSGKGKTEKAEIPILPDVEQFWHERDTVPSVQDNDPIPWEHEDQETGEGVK
GPR151 conf act: GPR151 activators, triplicate retest, confirmation, cell-based, PathHunter beta-arrestin, luminescence | 6,700 tested, under 10 active | activation, % at 11.2 µM | GPR151 PathHunter beta-arrestin cells, 90 min; % of EA-reagent control over plate median | shares compounds with GPR151 ag | AID 1508609, 2020;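 active means mean percent activation across replicates above the confirmation screen cutoff of 4.91%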
GPR119 ag: GPR119 activators in beta-arrestin cells, counter-screen for GPR151 activator project, cell-based, PathHunter beta-arrestin, luminescence, triplicate. shares compounds with GPR151 ag. 90 min; 0 = compound-well median, 100 = enzyme-acceptor control. activation, % at 11.2 µM. actives 0.3% (n = 6,700). AID 1508611, 2020;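 active means mean percent activation in the counterscreen above 29.09%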;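 further: counterscreen on off-target GPR119 to flag nonselective hits from the GPR151 activator screen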
Of the large screens only hits and unclear results are named; the others gave an inactive call (follow-up assays come after a bar, where shown).

COc1cc(CN2CCN(CCOCCO)CC2)c([N+](=O)[O-])cc1OC	none
O=C(c1cnn2c1NC(c1cccs1)CC2C(F)(F)F)N1CCc2ccccc2C1 (stereo not given)	GPR151 ag 5.5 | GPR151 conf act inactive | GPR119 ag inactive
O=C(Nc1ccc(F)c(Cl)c1)c1ccc2c(=O)n(-c3ccc(F)c(Cl)c3)c(=S)[nH]c2c1	none
c1ccc(SCc2nnc3n2CCCCC3)cc1	GPR151 ag 5.0 | GPR151 conf act inactive | GPR119 ag inactive
COC(=O)CN1C(=O)S/C(=C/c2cccc([N+](=O)[O-])c2O)C1=O	GPR151 ag 5.3 | GPR151 conf act inactive | GPR119 ag inactive
Cc1nc2ccc(Nc3nccc(-c4cncc(N5CCOCC5)c4)n3)cc2o1	none
CC(=O)c1ccccc1-c1ccc2c(-c3ccc(N4CCNCC4)cc3)[nH]nc2n1	none
Cc1nn(Cc2ccc(F)cc2)c(C)c1N	GPR151 ag 15 | GPR151 conf act inactive | GPR119 ag inactive
CS(=O)(=O)c1ccc2nc(NC(=O)/C=C/c3ccccc3Cl)sc2c1	none
CC(C)CC(NC(=O)c1ccccc1)C(=O)OCc1ccccc1 (stereo not given)	GPR151 ag 5.6 | GPR151 conf act inactive | GPR119 ag inactive
CN(C)C1C(=O)C(C(N)=O)=C(O)C2(O)C(=O)C3=C(O)c4c(O)ccc(Cl)c4C(O)C3CC12 (stereo not given)	none (no result: TEAD-YAP block)
CN1CC[C@H](Oc2ccnc(C(=O)Nc3ccc4[nH]ncc4c3)c2)C1	none
N#Cc1ccc(COC(=O)c2ccccn2)cc1	GPR151 ag 5.0 | GPR151 conf act inactive | GPR119 ag inactive
COc1ccc([N+](=O)[O-])cc1NC(=O)/C=C/c1ccc(F)cc1	GPR151 ag 8.8 | GPR151 conf act inactive | GPR119 ag inactive
O=C(CCCNC(=O)OCc1ccccc1)OCN1C(=O)c2ccccc2C1=O	none
CN(Cc1nc(-c2ccccc2)no1)S(=O)(=O)c1ccc(Cl)cc1	GPR151 ag 5.5 | GPR151 conf act inactive | GPR119 ag inactive
CC(C)(C)n1nnnc1C(c1cccnc1)N1CCN(c2ccccc2F)CC1 (stereo not given)	GPR151 ag 8.4 | GPR151 conf act inactive | GPR119 ag inactive
Cc1c(C(=O)NC(=S)Nc2ncccc2O)cccc1[N+](=O)[O-]	GPR151 ag 5.4 | GPR151 conf act inactive | GPR119 ag inactive
CCOc1ccc(N(C)S(=O)(=O)c2ccc3[nH]cc(C(=O)N(C)Cc4ccccc4)c(=O)c3c2)cc1	none
N#CC1=C(S)N(c2ccccc2)C(c2cccs2)NC1=O (stereo not given)	GPR151 ag 6.9 | GPR151 conf act inactive | GPR119 ag inactive
C=CCC(O)(CC=C)C(C)NC(=O)CCC1(Cc2ccc(OC)cc2F)CCC(=O)N1 (stereo not given)	none
CCCCC/C=C/C=C1/C(=O)C[C@H](O)[C@@H]1C/C=C\CCCC(=O)O	GPR151 ag 5.6 (no result: TEAD-YAP block, FBW7 act) | GPR151 conf act inactive | GPR119 ag inactive
CCOc1ccc2nc(Nc3nccc(C)n3)nc(C)c2c1	GPR151 ag 9.0 | GPR151 conf act inactive | GPR119 ag inactive
COc1cccc(-n2cc(C(=O)Nc3ccccc3Cl)c3ccccc3c2=O)c1	none
COc1cccc(NC(=O)CSc2nc3ccccc3c(=O)n2CCc2ccc(OC)c(OC)c2)c1	GPR151 ag 5.0 | GPR151 conf act inactive | GPR119 ag inactive
COc1ccc(-c2nc(C)c(CCNC(=O)c3cccc(OC)c3)s2)cc1	none
Clc1ccc(OCCOCCn2ccnc2)cc1Cl	none
CN1CCN(C(CNC(=O)NCc2cccs2)c2ccc3c(c2)CCN3C)CC1 (stereo not given)	none
COC(=O)C(Cc1cc(Cl)ccc1Cl)SC#N (stereo not given)	GPR151 ag 9.7 | GPR151 conf act inactive | GPR119 ag inactive
CCOc1ccccc1CN1CCN(S(=O)(=O)CC)CC1	none
CN(C)c1ccc(NC(=O)c2ccc(Cl)c([N+](=O)[O-])c2)cc1	none
CC(=O)c1ccc(NC(=O)CSc2ccc(F)cc2)cc1	none
Cc1ccccc1-c1coc2cc(O)ccc2c1=O	none
COc1ccc(CNC(=O)CCCn2c(=O)[nH]c3ccccc3c2=O)cc1	GPR151 ag 7.0 | GPR151 conf act inactive | GPR119 ag inactive
COc1ccc(C)cc1S(=O)(=O)N1CCCC(C(N)=O)C1 (stereo not given)	none
Cc1ccc(CNC(=O)C2CCN(Cc3ccc(F)cc3)CC2)cc1	none
